Holding throughout (assay): NCI-60 one-dose screen, 48 h (100 = growth as untreated, 0 = no growth, -100 = all killed)
Holding throughout (conditions): 10 µM unless noted

The test system of assay [1] is NCI-H23 lung.
Assay [2] relates to NCI-H226 lung.
Assay [3] concerns NCI-H322M lung.
The subject of assay [4] is HOP-62 NSCLC.
The test system of assay [5] is NCI-H460 lung.
Assay [6] relates to HOP-92 NSCLC.
Assay [7] concerns NCI-H522 lung.
The subject of assay [8] is A549/ATCC NSCLC.
For assay [9], the system named is 786-0 renal.
Assay [10] has as its system COLO 205 colon.

Each structure is given as a SMILES string. The panel holds about 83,000 compounds, 20% with a hit somewhere; the sample as a whole holds those more often.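 Cell lines were cultured in 96-well plates, exposed to a single compound concentration, and assessed for percent growth 48 hours later.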 Values without a mark were called inactive. Activity calls are given as the source filed them. The calls were made as follows: active = growth percent below 10; inactive = the rest.

Regarding `CCOc1ccc(/C=C(\C#N)c2cc3ccccc3[nH]2)cc1`, the growth in [1] is 78.6%; in [2], 90%; in assay [3], 87.1%; in assay [4], 54.7%; in assay [5], 36.2%; in [6] it was 87.4%. In addition, the growth in [7] is 32.8%; in [8], 38%; in assay [9], 89.5%; in [10], 49.4%.
As to `CCOC(=O)/C(C#N)=C(\C)CCc1ccccc1`, the growth is 91.8% in [1]; 102% in assay [2]; 102% in assay [3]; 84.8% in assay [4]; 105% in assay [5]; 81.5% in assay [6]. Further, the growth was 86.1% in assay [7], 90.3% in [8], 90.1% in assay [9] and 132% in [10].
`O=C1Nc2ccccc2/C1=C/C(=O)c1ccc(N2CCCCC2)cc1`: the growth is 75.7% in [1]; 86.7% in assay [2]; 96.6% in assay [3]; 102% in [4]; 77.9% in assay [5]; 56.7% in assay [6]. For the same molecule, the growth in assay [7] is 61.7%; in [8], 95.1%; in assay [9], 98.7%; in assay [10], 74.6%.
For `CCCSc1nc(N)nc2nc[nH]c12`, the growth is 97.5% in [1]; 103% in [2]; 161% in [3]; 95.7% in assay [4]; 106% in assay [5]; 91.9% in [6]. The growth is 88.4% in assay [7], 105% in assay [8], 97.5% in assay [9] and 113% in assay [10].
For the molecule `COc1cc2c(O)n(CCCN3CCOCC3)c3c4cnc5cccc(c(=O)c3c2cc1OC)c54`, the growth was 33.3% in [1]; 38.2% in assay [2]; 47.2% in [3]; 14.5% in assay [4]; 9.15% (active) in assay [5]; 58.4% in assay [6]. Further, the growth was 16.9% in [7], 30.1% in [8], 19% in assay [9] and 34.2% in assay [10].
With `COc1ccc(OC)c(NC=O)c1`, the growth in assay [1] is 101%; in assay [2], 103%; in [3], 111%; in [4], 98.1%; in assay [5], 105%; in assay [6], 101%. Also, the growth is 103% in [7], 105% in assay [8], 104% in [9] and 108% in assay [10].
Take `COc1cc(OC)cc(C(=O)Nc2cc(-c3cccnc3)nc(NCCCN3CCOCC3)n2)c1`: the growth is 91.7% in assay [1]; 85.7% in assay [2]; 90.9% in assay [3]; 87.8% in assay [4]; 95.3% in [5]; 67.7% in [6]. For the same molecule, the growth in [7] is 92%; in assay [8] it was 92.6%; in assay [9], 84%; in assay [10] it was 94.3%.
Turning to `C#CCNC(=O)CC[C@@H](C)[C@H]1CC[C@H]2[C@@H]3CC[C@@H]4CC(=O)CC[C@]4(C)[C@H]3CC[C@]12C`, the growth in assay [1] is -27.5% [100 µM] (active); in assay [2], -63.7% [100 µM] (active); in assay [3], -5.44% [100 µM] (active); in assay [4], -56.3% [100 µM] (active); in assay [5], -55.5% [100 µM] (active); in assay [6], -71.6% [100 µM] (active). Moreover, the growth in assay [7] is -63.8% [100 µM] (active); in [8] it was 6.94% [100 µM] (active); in [9], -71.9% [100 µM] (active); in assay [10] it was -70.9% [100 µM] (active).
As to `O=C1Cc2c(sc3c(F)cccc23)C(c2ccccc2[N+](=O)[O-])N1` (stereo not given), the growth was 98.6% in assay [1]; 79.3% in [2]; 99% in [3]; 91.5% in assay [4]; 76.9% in [5]; 92.2% in assay [6]. Moreover, the growth in [7] was 102%; in assay [8], 106%; in assay [9], 110%; in assay [10], 113%.
`C=C(C)[C@@H]1CC[C@]2(c3ncc(C)o3)CC[C@]3(C)[C@H](CC[C@@H]4[C@@](C)(CCC#N)[C@H](C(=C)C)CC[C@]43C)[C@@H]12`: the growth was -68.1% [100 µM] (active) in [1]; -55.2% [100 µM] (active) in [2]; -83.5% [100 µM] (active) in assay [3]; -86.1% [100 µM] (active) in assay [4]; -71.4% [100 µM] (active) in [5]; -85.7% [100 µM] (active) in [6]. The growth in assay [7] is -85.4% [100 µM] (active); in assay [8] it was -84.8% [100 µM] (active); in [9], -85.6% [100 µM] (active); in assay [10], -82% [100 µM] (active).
In the case of `N#CCCc1c[nH]c2ccccc12`, the growth in [1] was 105%; in [2], 90.3%; in assay [3], 94.1%; in assay [4] it was 82%; in assay [5], 97.7%; in assay [6], 75.5%. Also, the growth is 94.6% in assay [7], 89% in [8], 104% in assay [9] and 99.5% in assay [10].
Turning to `c1cc2ccc1CNCCN1CCNCc3ccc(cc3)Oc3ccc(cc3)CNCCN(CCNCc3ccc(cc3)O2)CCNCc2ccc(cc2)Oc2ccc(cc2)CNCC1`, the growth in assay [1] is -79.3% (active); in [2], -56.6% (active); in assay [3], -28.5% (active); in assay [4], -78.2% (active); in assay [5] it was -66.3% (active); in [6], -92.2% (active). Besides, the growth is -84.3% (active) in assay [7], -79.1% (active) in [8], 66.2% in assay [9] and -86.8% (active) in assay [10].
With `COc1cc(-c2cc(-c3ccc(Nc4ncnc5cc(Cl)ccc45)cc3)nc(N3CCCCC3)n2)cc(OC)c1OC`, the growth in [1] was 102%; in [2], 99.3%; in assay [3], 95.5%; in [4] it was 84.7%; in assay [5] it was 94.7%; in assay [6], 92%. Besides, the growth in [7] was 75.3%; in [8], 84.7%; in assay [9], 98.9%; in assay [10], 110%.

The record behind these values is PubChem BioAssay (NCI).
